The values that follow come from PubChem BioAssay (NCI).

About 79,000 compounds went through this panel and 15% of them were active in at least one assay; those are over-represented in the sample as a whole. Values without a mark were called inactive. Calls of active or inactive are those of the source. No stated cut-off is given here; in the data, active means growth inhibition above about 70%; inactive means the rest.

Assay [1] is described as follows: NCI Yeast Anticancer Drug Screen. Data for the rad50 strain (AID 155).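 Further: 0% = growth of vehicle-only cultures of the same strain.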 As to conditions: S. cerevisiae rad50 strain growth inhibition; at 50.0 µM; hits give high values. An outline of the steps:
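Genetically altered yeast (DNA repair pathway); compound treatment; growth inhibition vs vehicle ctrl.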

Assay [2] in a line: NCI Yeast Anticancer Drug Screen. Data for the mec2-1 strain (AID 157). Particulars: S. cerevisiae mec2-1 strain, at 50.0 µM, hits give high values. In short, it runs like this:
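Each compound was tested on mec2-1 yeast, a strain altered in DNA damage repair or cell cycle control. Growth inhibition is reported relative to vehicle.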

Assay [3] is described as follows: NCI Yeast Anticancer Drug Screen. Data for the sgs1 mgt1 strain (AID 161).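 Further: 0% = growth of cultures given vehicle only.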 As to conditions: S. cerevisiae sgs1 mgt1 strain, at 50.0 µM, hits give high values. An outline of the steps:
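Inhibition of yeast growth, normalised to vehicle-treated controls, is reported for a strain bearing genetic alterations in DNA damage repair.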

Assay [4] can be described thus: NCI Yeast Anticancer Drug Screen. Data for the cln2 rad14 strain (AID 165).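 Further: 0% = growth equal to vehicle treated cultures.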 Particulars: S. cerevisiae cln2 rad14 strain, at 50.0 µM, hits give high values. An outline of the steps: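 Test compounds were added to cln2 rad14 yeast cultures; inhibition of growth was then determined by comparison with vehicle treatment.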
A short description of assay [5]: NCI Yeast Anticancer Drug Screen. Data for the bub3 strain (AID 167). Particulars: S. cerevisiae bub3 mutant strain, at 50.0 µM, hits give high values. In short, it runs like this: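 Yeast carrying a defined mutation is treated with each compound, and growth is compared with that of vehicle-exposed cells to give inhibition.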
The nature of assay [6]: NCI Yeast Anticancer Drug Screen. Data for the mlh1 rad18 strain (AID 175). As to conditions: S. cerevisiae mlh1 rad18 strain growth inhibition; at 50.0 µM; hits give high values. An outline of the steps: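 Inhibition values reflect reduced growth of mutant yeast versus vehicle-treated controls following compound exposure; the mutations affect DNA damage repair.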

As to `C/C(CC(=O)N(C(C)C)C(C)C)=N\NC(=O)c1ccncc1`, the growth inhibition in assay [1] was -3.45%; in assay [2], -12.3%; in assay [3], -18.9%; in assay [4] it was 18.7%; in assay [5], -10.7%; in assay [6], 13.8%.

`Nc1c(Cl)cc2c(c1Br)Cc1cc(F)ccc1-2`: the growth inhibition was -0.15% in assay [1]; 2.15% in assay [2]; -3.55% in assay [3]; -0.05% in assay [4]; 14.8% in assay [5]; -9.65% in assay [6].

In the case of `O=c1oc2ccc3ccccc3c2cc1-c1c[nH]c2ccccc12`, the growth inhibition in assay [1] is 10.7%; in assay [2], 10%; in assay [3] it was 15.2%; in assay [4] it was 11.6%; in assay [5], 6.05%; in assay [6] it was 7.05%.

Regarding `CCCn1cnc2c(SCC(=O)O)nc(N)nc21`, the growth inhibition in assay [1] is -33.3%; in assay [2], -18.9%; in assay [3] it was -24.4%; in assay [4], -26.1%; in assay [5], -22.1%; in assay [6] it was -8.9%.

Regarding `NC(=O)COc1ccc(Cl)cc1Cl`, the growth inhibition in assay [1] is 16.6%; in assay [2] it was -0.5%; in assay [3], 28.4%; in assay [4] it was -0.4%; in assay [5] it was 5.7%; in assay [6] it was 20%.

In the case of `COc1cc2c(cc1OC)[C@H]1Cc3cc(OC)c(OC)cc3[C@@H](C2)N1C(C)=O`, the growth inhibition in assay [1] was -2.1%; in assay [2], -11.2%; in assay [3], -16.6%; in assay [4], 22.6%; in assay [5] it was 20.9%; in assay [6], -3.6%.

Turning to `O=C(NC(Cc1ccccc1)C(=O)O)Oc1ccc2ccccc2c1` (configuration not stated), the growth inhibition in assay [1] was 2.9%; in assay [2], 8.25%; in assay [3] it was 6.1%; in assay [4], -0.95%; in assay [5] it was -4.8%; in assay [6], -5.2%.

Turning to `CC(=O)OCC1(C)NC(=O)c2ccccc2O1` (configuration not stated), the growth inhibition was 8.2% in assay [1]; 20.2% in assay [2]; 6.9% in assay [3]; 8.15% in assay [4]; 9.7% in assay [5]; 22.4% in assay [6].

With `Cc1cc2c(cc1[N+](=O)[O-])OCCO2`, the growth inhibition was 11.3% in assay [1]; 3.9% in assay [2]; 4.55% in assay [3]; -15.5% in assay [4]; -3.25% in assay [5]; 8.55% in assay [6].

As to `CC(=O)N(c1ccc(NC(=O)c2ccc(N3C(=O)c4ccccc4C3=O)cc2[N+](=O)[O-])cc1)c1cc[n+](C)cc1`, the growth inhibition was -13.8% in assay [1]; 2.3% in assay [2]; -1% in assay [3]; 9.35% in assay [4]; -5.1% in assay [5]; 3.75% in assay [6].

With `CCCCC(/C=C(/C)C(=O)O)CC` (configuration not stated), the growth inhibition in assay [1] was 6.9%; in assay [2] it was 1.6%; in assay [3], 3.9%; in assay [4] it was -1.8%; in assay [5], 3.3%; in assay [6], 0.9%.

Regarding `CCCCc1c(OCC)cc2n(CC)c3ccccc3n2c1=O`, the growth inhibition in assay [1] was -8.45%; in assay [2], -9.85%; in assay [3], 0.8%; in assay [4], -10.9%; in assay [5] it was -45%; in assay [6], -11.9%.

Regarding `CC(=O)Oc1ccc2c(c1)CC[C@@H]1C2[C@@H](O[N+](=O)[O-])C[C@@]2(C)C1CC[C@@H]2O` (some centres not stated), the growth inhibition in assay [1] is 25.5%; in assay [2], 43.3%; in assay [3], 77.2% (active); in assay [4], 62%; in assay [5] it was 31.9%; in assay [6] it was 57.8%.

Take `CCOC(=O)C1CC(=O)NC(N)=N1` (configuration not stated): the growth inhibition in assay [1] was -12.6%; in assay [2] it was -29.4%; in assay [3], -13.6%; in assay [4], -7.95%; in assay [5], -8.2%; in assay [6], -14.2%.

For the compound `CC(NC(=O)CNC(=O)CNC(=O)OCc1ccccc1)C(=O)OCc1ccccc1` (configuration not stated), the growth inhibition in assay [1] is 4.35%; in assay [2], 1.4%; in assay [3], -3.65%; in assay [4], -3.65%; in assay [5] it was 1.45%; in assay [6] it was 5.4%.

As for `CCCCCCCCCCCCNC`, the growth inhibition is 38.2% in assay [1]; 30.4% in assay [2]; 61.9% in assay [3]; 30.6% in assay [4]; 62.6% in assay [5]; 44.9% in assay [6].

Turning to `CC(C(=O)c1ccncc1)c1ccccn1` (configuration not stated), the growth inhibition in assay [1] was 1.85%; in assay [2] it was 6.65%; in assay [3], -25.4%; in assay [4], -18.9%; in assay [5] it was -12.9%; in assay [6] it was 3.5%.

As for `CCN(CC)c1ccc(-c2c3ccccc3nc3ccccc23)cc1`, the growth inhibition in assay [1] is -5.05%; in assay [2], -7.75%; in assay [3] it was 7.45%; in assay [4], -12.4%; in assay [5], -17.1%; in assay [6] it was -3.5%.

As to `CC1CCOC(C)(Cc2ccccc2)O1` (configuration not stated), the growth inhibition in assay [1] was -2.8%; in assay [2], -3.05%; in assay [3] it was -6.9%; in assay [4], -58.8%; in assay [5] it was -18.1%; in assay [6] it was -10.9%.

`C/C(CC(=O)Nc1ccccc1[N+](=O)[O-])=N\NC(N)=O`: the growth inhibition in assay [1] is 14.1%; in assay [2], -15.8%; in assay [3], -18.1%; in assay [4], 27.4%; in assay [5], -23.1%; in assay [6], -2.9%.

For `CCC(=O)Nc1cc(C)c(C)cc1C`, the growth inhibition in assay [1] was 4.75%; in assay [2] it was -10.2%; in assay [3], -2.2%; in assay [4], -42%; in assay [5], 6.6%; in assay [6], -8.4%.

Regarding `O=C(O)c1cc(CC2Cc3cc4c(cc3C2=O)CCC4)cc2c1CCC2` (configuration not stated), the growth inhibition in assay [1] was -27.4%; in assay [2], -30.1%; in assay [3], -21.6%; in assay [4] it was 6.05%; in assay [5], -18.8%; in assay [6] it was -21.8%.

On to `CC1SC2=NC3=C(c4ccccc4C3=O)C(c3ccc(F)cc3)N2C1=O` (configuration not stated), for which the growth inhibition is 34.4% in assay [1]; 24.2% in assay [2]; 35.8% in assay [3]; 32% in assay [4]; 47.1% in assay [5]; 22.8% in assay [6].

For `NCCOc1ccccn1`, the growth inhibition in assay [1] was -1.7%; in assay [2], -10.8%; in assay [3] it was -0.6%; in assay [4] it was -10.7%; in assay [5], 1%; in assay [6], -1.9%.

Regarding `O=C1C(Cl)=C(Nc2ccc([N+](=O)[O-])cc2)C(=O)c2ccccc21`, the growth inhibition in assay [1] was 6.6%; in assay [2], 2.55%; in assay [3], 4.6%; in assay [4], -40%; in assay [5], -0.7%; in assay [6], 5.5%.

As to `O=[N+]([O-])c1ccc(-n2cnc3c(Cl)ncnc32)cc1`, the growth inhibition in assay [1] is 1.2%; in assay [2] it was 35.9%; in assay [3], 14.6%; in assay [4], -0.55%; in assay [5], 28.4%; in assay [6], 0.6%.

In the case of `O=C1c2ccccc2NC(c2cc(Cl)cc(Cl)c2O)N1CCc1ccccn1` (configuration not stated), the growth inhibition in assay [1] is 8.05%; in assay [2] it was -21.9%; in assay [3], -14.4%; in assay [4], 14.7%; in assay [5], -25.1%; in assay [6], -11.9%.

As to `C1CCC2(CC1)CCCN2`, the growth inhibition in assay [1] is 7.15%; in assay [2], 3.35%; in assay [3], 1.4%; in assay [4] it was -3.5%; in assay [5], -1.75%; in assay [6], 6.35%.

Turning to `CCC1CC2CCC(c3cc4c(cc3OC)N(C)C3C(O)(C(=O)OC)C(OC(C)=O)C5(CC)C=CCN6CCC43C65)c3[nH]c4ccccc4c3CCN(C1)C2` (configuration not stated), the growth inhibition is 2.65% in assay [1]; 6.65% in assay [2]; 12.4% in assay [3]; -1% in assay [4]; -3.35% in assay [5]; 18.9% in assay [6].

Consider `c1ccc2c(c1)CCCN2c1nc(N2CCCCC2)nc(N2CCOCC2)n1`, for which the growth inhibition in assay [1] was 12.9%; in assay [2] it was -17.9%; in assay [3], 22.6%; in assay [4], 22.1%; in assay [5], 11.6%; in assay [6] it was 20.1%.

As to `Oc1ccc2ccccc2c1C=NCc1c(O)ccc2ccccc12`, the growth inhibition in assay [1] was 3.5%; in assay [2], -1.7%; in assay [3], -11.2%; in assay [4], -39.2%; in assay [5], -43.6%; in assay [6], 8.75%.

As to `O=C(NC1CC/C=C(/c2ccccc2)CC(Cl)C1)c1ccccc1` (configuration not stated), the growth inhibition in assay [1] is 7.85%; in assay [2], 4.9%; in assay [3], -8.9%; in assay [4] it was -3.5%; in assay [5], 6.6%; in assay [6] it was -0.25%.

In the case of `CCOC1CCCCO1` (configuration not stated), the growth inhibition was -24.5% in assay [1]; -4.1% in assay [2]; -13.4% in assay [3]; 9.4% in assay [4]; -13.8% in assay [5]; -8.1% in assay [6].

Take `Cc1cccc(C)c1NC=O`: the growth inhibition in assay [1] was 4.7%; in assay [2] it was -2.35%; in assay [3], -3.3%; in assay [4], 1.45%; in assay [5], -9.8%; in assay [6], 8.9%.

In the case of `CC(C)=NNC(=O)c1ccc(Cl)cc1`, the growth inhibition in assay [1] was -19.1%; in assay [2] it was -25.1%; in assay [3], -18.2%; in assay [4], 17.1%; in assay [5] it was -7.85%; in assay [6] it was -32.1%.

`C#CN1C(=O)c2c(c(-c3ccccc3)c(-c3ccc(Oc4ccc(-c5c(-c6ccccc6)c6c(c(-c7ccccc7)c5-c5ccccc5)C(=O)N(C#C)C6=O)cc4)cc3)c(-c3ccccc3)c2-c2ccccc2)C1=O`: the growth inhibition in assay [1] is 7.25%; in assay [2], 10.1%; in assay [3], 1.9%; in assay [4] it was 10.3%; in assay [5], 1.4%; in assay [6], 15.2%.

With `Clc1cc2nc(C3CCCO3)[nH]c2cc1Cl` (configuration not stated), the growth inhibition in assay [1] is 24.3%; in assay [2] it was 2.15%; in assay [3], 29.5%; in assay [4], 5%; in assay [5] it was 19.9%; in assay [6], 55.2%.
